Bioassay records: PubChem BioAssay, National Center for Advancing Translational Sciences (NCATS)
KB-3-1 tox: qHTS assay for MDR1-selective chemotherapeutics: Primary screen using the parental adenocarcinoma cell KB-3-1. hit rate 1.4% among 400,000. KB-3-1 viability, CellTiter-Glo ATP luminescence, 72 h. Potency, µM (top dose mostly 46.1 µM), actives largely listed as cytotoxic. AID 1347075, 2019; also: nearly all actives have a fitted effect of over 60% in size
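Cytotoxicity measured as CellTiter-Glo luminescence after 72 h at 37 C. Compound titrations were pinned onto drug-naive KB-3-1 parental adenocarcinoma cells grown in DMEM with 10% FBS, and normalized data fitted to concentration-response curves.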
KB-V1 MDR tox: qHTS assay for MDR1-selective chemotherapeutics: Primary screen using the drug-selected MDR subline cells KB-V1. AID 1347076, 2019. KB-V1 MDR cells viability, CellTiter-Glo, 72 h. hit rate 3.4% among 400,000. Potency, µM (series often up to 46.1 µM), hits mostly cytotoxic; also: nearly all actives have a fitted effect of over 60% in size
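In this primary screen, KB-V1 cells overexpressing P-gp are incubated with library compounds (lowest to highest concentration) for 72 h at 37 degrees C before a luminescent ATP viability read.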
TDP1 cell CPT: qHTS for Inhibitors of human tyrosyl-DNA phosphodiesterase 1 (TDP1): qHTS in cells in presence of CPT. AID 686979, 2013. hit rate 12% among 420,000. chicken DT40 Tdp1-/-;hTDP1 cells + 20 nM CPT, ATP luminescence, 48 h. Potency, µM (doses to about 46.2 µM), for the others: at the top dose activity change, negative = growth inhibition, hits mostly inhibitors; also: nearly all actives have a fitted effect of over 55% in size
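Chicken DT40 Tdp1-/- cells stably complemented with human TDP1 were seeded at 400 cells/well in medium containing 20 nM camptothecin, exposed to pin-transferred compounds, and grown at 37 °C for at least 48 hr. Viability was read as ATP luminescence.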
HT1080 IDH1KD tx: qHTS for induction of synthetic lethality in tumor cells producing 2HG: qHTS for the HT-1080-IDH1KD cell line | AID 686971, 2013 | Potency, µM (doses to about 46.1 µM), without a hit: at the top dose activity, negative = toxicity, most hits filed as cytotoxic | hit rate 2% among 360,000 | HT-1080 IDH1 knockdown viability, ATP luminescence, 48 h;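 also: 0% = DMSO wells and -100% = cell-free medium wells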
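Cytotoxicity counter-line: IDH1KD HT-1080, 48 h, CellTiter-Glo. Curves classed by r2, magnitude and activity.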
HT1080NT lethal: qHTS for induction of synthetic lethality in tumor cells producing 2HG: qHTS for the HT-1080-NT fibrosarcoma cell line | HT-1080-NT fibrosarcoma viability, CellTiter-Glo ATP luminescence, 48 h | Potency, µM (doses to about 46.1 µM), without a hit: at the top dose activity, negative = less viability, usual class: cytotoxic | hit rate 1.6% among 360,000;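 also: NT is the 2HG producing partner of a matched IDH1 knockdown line; 0% = DMSO-treated cells and -100% = media-only wells without cells; nearly all actives have a fitted effect of over 55% in size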
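Compounds were tested in concentration-response format on HT-1080-NT cells for 48 hours at 37 degrees C. Cell viability came from CellTiter-Glo luminescence; curves were classified by r2, response magnitude and activity.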
TDP1 cell noCPT: qHTS for Inhibitors of human tyrosyl-DNA phosphodiesterase 1 (TDP1): qHTS in cells in absence of CPT; DT40 Tdp1-/- hTDP1 cells, no CPT, ATP luminescence, 48 h; Potency, µM (titrated, usually from 46.2 µM), without a hit: at the highest dose activity change, negative = growth inhibition, usual class: inhibitors; hit rate 15% among 420,000; AID 686978, 2013; also: nearly all actives have a fitted effect of over 55% in size
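Stably hTDP1-transfected Tdp1-null chicken DT40 cells were treated with library compounds minus camptothecin and grown for at least 48 hr at 37 °C, after which cellular ATP was quantified by luminescence.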
Starred values were filed as active, the others as inactive; i = inactive; u = inconclusive; x = not tested or not shown. Most compounds without a hit are left out; they make up all but 19% or so of the library. Calls follow the shape of the dose curve; as a rule, active = well fitted curve in the direction sought with a large enough effect; inconclusive = small, poorly fitted or top-dose-only effect, or another doubt; inactive = no such curve, though single readings can be large; an effect the other way counts as inactive or inconclusive. Unless noted, % is scaled to controls: 0 for no effect and ±100 for the full control effect; potency is read from the fitted curve at half-maximal effect.

SMILES | KB-3-1 tox | KB-V1 MDR tox | TDP1 cell CPT | HT1080 IDH1KD tx | HT1080NT lethal | TDP1 cell noCPT
COCCNC(=O)c1sc2nc(-c3ccccc3)cn2c1C | i | 13µM* | -2% | 16% | 11% | -5%
O=C(NCc1ccc(C(F)(F)F)cc1)c1ccc(-c2ccc(F)c(F)c2)c2ccoc12 | i | i | u | 17% | 23% | u
CCCCOc1ccc(C(=O)Nc2ccc(N3CCN(C(=O)C(C)C)CC3)cc2)cc1 | i | i | 8.2µM* | -17% | -5% | 7.3µM*
O=C1CC2(CCN(C(=O)C3CC(=O)N(c4ccccc4)C3)CC2)Oc2ccccc21 (stereo unspecified) | i | i | u | -1% | -1% | u
COc1ccccc1-c1cc(Nc2ccc(F)cc2)ncn1 | x | x | u | x | x | 23µM*
CN(C)C(=O)c1ccc(NC(=O)c2ccccc2SCC(=O)N2CCCC2)cc1 | i | i | 9% | 10% | 3% | -2%
O=C(CCn1nc(-c2ccc(Cl)cc2)ccc1=O)NCCc1ccccc1 | i | u | u | x | x | u
C=CCn1c(SCC(N)=O)nc2ccccc2c1=O | u | i | -11% | x | x | -27%
O=c1c2c(nc3cc(-c4ccccc4)[nH]n13)CCC2 | i | i | 5% | -2% | -1% | -5%
Cc1ccc(NC(=O)c2ccc3c(=O)n4c(nc3c2)CCC4)cc1S(=O)(=O)N(C)C | u | u | -23% | 10% | 0% | u
COc1ccc(-c2oc3ccc(N4CCOCC4)cc3c2C#Cc2ccc(N)cc2)cc1 | u | u | 7.3µM* | 23µM* | 16µM* | 6.5µM*
Cc1ccc(C(C(=O)NCc2ccccc2)N(Cc2cccs2)C(=O)c2ccc3c(c2)OCCO3)cc1 (stereo unspecified) | u | i | 9.2µM* | u | u | 3.7µM*
COc1ccc(-c2cc(C(=O)Nc3c(C)nn(Cc4ccccc4C)c3C)no2)cc1 | i | i | -2% | x | x | -30%
COc1cccc(Cc2nc3ccccc3nc2SCC(=O)N2CCCCC2C)c1 (stereo unspecified) | u | u | u | x | x | 5.2µM*
Cc1cc(C)nc(SCC(=O)NC2=NN=C(c3ccc(Br)cc3)CS2)n1 | u | i | 13µM* | 16µM* | 22µM* | 13µM*
CCSc1nnc(-c2cnn(-c3ccccc3)c2-n2cccc2)n1C | i | i | u | 15% | 6% | -41%
Cc1ccc(NC(=O)CCCc2nc3ccccc3c(=O)[nH]2)c(Cl)c1 | i | i | 18µM* | 11% | 2% | 15µM*
COc1cccc2c1Oc1cc([N+](=O)[O-])cc(N(C)C(C)=O)c1C=C2 | i | i | u | -3% | -9% | 21µM*
CCCCCc1c(-c2ccc(Cl)cc2)ncn1CCc1ccccc1OC | u | 12µM* | 8.2µM* | 16µM* | u | 7.3µM*
O=C(NCC(c1cccs1)N1CCOCC1)c1cn(-c2ccccc2)nc1-c1ccccc1 (stereo unspecified) | i | 23µM* | u | 0% | -2% | 18µM*
CCC1CCC(C(=O)NC(CCSC)C(=O)NCCN(CC(C)C)CC(C)C)CC1 (stereo unspecified) | i | i | u | 4% | 0% | u
COc1ccc(N(C)S(=O)(=O)c2cccc(C(=O)OCC(=O)N3CC(C)CC(C)C3)c2)cc1 (stereo unspecified) | i | i | u | 9% | 7% | 21µM*
